Records with an inconclusive call do not appear. Activity calls are given as the source filed them. The call rests on the fitted dose curve; in most records, active means well fitted inhibition curve with a large enough effect in the repeat runs; inconclusive means weak or mixed curves, or effect the other way; inactive means no such curve, though single readings can be large or run the other way.
What follows are molecules tested against Nuclear receptor subfamily 1 group I member 3 (Homo sapiens) (UniProt Q14994) (assay: qHTS assay to identify small molecule antagonists of the constitutive androstane receptor (CAR) signaling pathway (AID 1224838;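 further: HepG2 cells stably expressing hCAR with CYP2B6 luciferase reporter stimulated by CITCO; nearly all actives have a fitted effect of over 40% in size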)). Settings: HepG2-CYP2B6-hCAR luciferase, CITCO-stimulated, 24 h; series mostly up to 92.4 µM; activity, negative = inhibition: at the top concentration.
Chain of Nuclear receptor subfamily 1 group I member 3 (Homo sapiens) (Q14994 whole entry, looked up): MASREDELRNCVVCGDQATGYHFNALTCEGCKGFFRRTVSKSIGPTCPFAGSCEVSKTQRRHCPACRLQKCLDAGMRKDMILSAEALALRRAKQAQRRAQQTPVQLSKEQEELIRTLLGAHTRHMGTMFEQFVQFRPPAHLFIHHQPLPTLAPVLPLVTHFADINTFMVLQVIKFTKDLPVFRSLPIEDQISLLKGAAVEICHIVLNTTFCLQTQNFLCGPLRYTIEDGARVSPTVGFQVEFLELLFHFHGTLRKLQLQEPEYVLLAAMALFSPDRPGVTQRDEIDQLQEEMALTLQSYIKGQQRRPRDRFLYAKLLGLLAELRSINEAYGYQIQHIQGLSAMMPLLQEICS
Source text: U.S. Tox21 Program National Center for Advancing Translational Sciences [NCATS] NIH Chemical Genomics Center [NCGC] U.S. Environmental Protection Agency [EPA] National Institutes of Environmental Health Sciences [NIEHS] National Toxicology Program [NTP] U.S. Food and Drug Administration [FDA] Tox21 Assay Overview: The constitutive androstane receptor (CAR) is a nuclear receptor which regulates multiple drug metabolizing enzymes (DMEs) and transporters. Activating CAR will generally increase the transcription and subsequent translation of CYP2B6 and CYP3A4. These two DMEs represent about 50% of the drug metabolizing potential in the body. When CAR is deactivated, the metabolizing potential in the body will decrease, subsequently increasing the toxicity in the body or lowering the therapeutic potential of a pro-drug. Recently, there have also been studies performed indicating CARs role in energy metabolism and cancer therapy. Therefore, inhibiting CARs activity could have a potential effect on diabetes and cancer. Identifying environmental toxins and compounds which modulate CAR, through the use of the Tox21 10K compound collection, will be an important step in determining the toxicity and potential therapeutic effects these factors will have on the human body.
Tox21 Assay Protocol Summary: A double-stable (hCAR and CYP2B6-2.2kb) transfected cell line, derived from human hepatoma (HepG2) cells, was utilized for the duration of the quantitative high-throughput screens. The HepG2-CYP2B6-hCAR cells suspended in DMEM culture medium supplemented with 10% FBS, 5 ug/mL blasticidin, 0.5 mg/mL geneticin, 100 U/mL penicillin and 100 ug/mL streptomycin were dispensed at 2500 cells/4 uL/well in 1536-well white solid bottom plates using a Multidrop Combi. After the assay plates were incubated at 37 C/5% CO2 for 4 hrs, 23 nL of compounds at 15 concentrations (from 5-48 columns) or positive control (from 1 to 4 columns) were transferred to the assay plates using a Pintool station. One uL of CITCO, was added using a Flying Reagent Dispenser to generate a final concentration of 50 nM CITCO inside each well. After a 24 hr incubation period at 37 C/5% CO2, four uL of ONE-Glo reagent was added into the assay plates using a Flying Reagent Dispenser. After a 30 min incubation period at room temperature, the luminescence intensity in the assay plates was measured using a ViewLux plate reader.
On the % scale 0 is the no-effect control and ±100 the full control effect; potency means the concentration at half of the fitted maximal effect.

SMILES	activity, negative = inhibition	Potency
CCCCC/C(=C\c1ccccc1)CO	14.2% (inactive)	–
CCCCCCCCCCOS(=O)(=O)O	17.3% (inactive)	–
O=[N+]([O-])c1cccc(S(=O)(=O)NCCNS(=O)(=O)c2cccc([N+](=O)[O-])c2)c1	66.4% [at 42.5 µM] (inactive)	–
CCCCCCCCCOC(C)=O	-4.24% (inactive)	–
O=C(Nc1ccccc1)Nc1ccccc1	178% (inactive)	–
Cc1oncc1C(=O)Nc1ccc(C(F)(F)F)cc1	–	inactive
CCC(C)(C)C1CCC(O)CC1 (stereo not given)	-12.4% (inactive)	–
O=C(O)Cc1ccc(-c2ccccc2)cc1	12.9% [at 42.5 µM] (inactive)	–
CCCCCCCCCCCCCCCCBr	-0.414% [at 19 µM] (inactive)	–
CCCCC(CC)COC(=O)COc1ccc(Cl)cc1C (stereo not given)	-11.6% (inactive)	–
CCOC(=O)C(C)Oc1ccc(Oc2nc3ccc(Cl)cc3o2)cc1 (stereo not given)	46.7% (inactive)	–
Cc1c(C(=O)NN2CCCCC2)nn(-c2ccc(Cl)cc2Cl)c1-c1ccc(Cl)cc1	–	23.7 µM (active)
CCCCCCCCSCCO	0.396% (inactive)	–
N#C/C(=C1/SC[C@@H](c2ccc(Cl)cc2Cl)S1)n1ccnc1	265% [at 42.5 µM] (inactive)	–
CCCOC(=O)c1ccc(N)cc1	148% [at 42.5 µM] (inactive)	–
CO/N=C1\CN(c2nc3c(cc2F)c(=O)c(C(=O)O)cn3C2CC2)CC1CN (stereo not given)	-13.5% [at 42.5 µM] (inactive)	–
O=c1[nH]c2ccc(S(=O)CCN3CCC(Cc4ccc(F)cc4)CC3)cc2o1 (stereo not given)	32% (inactive)	–
CC1=CC(=O)CC(C)(C)C1(O)/C=C/C(C)=C\C(=O)O (stereo not given)	10.7% (inactive)	–
CC1CC(O)CC(C)(C)C1 (stereo not given)	-16.8% (inactive)	–
CC1CC(=O)NN=C1c1ccc(NCC(C)(C)NCC(O)COc2cc(Cl)ccc2C#N)cc1 (stereo not given)	56.7% [at 42.5 µM] (inactive)	–

SMILES	activity, negative = inhibition	Potency
CCCCCCCCCCCCCCC[C@H](O)[C@@H](N)CO	19.1% [at 42.5 µM] (inactive)	–
CCN(CC)CCNC(=O)c1ccc(NC(C)=O)cc1	15.5% [at 42.5 µM] (inactive)	–
CC1(C)C2=CCCC(C)(C)[C@]23CC[C@H]1C3	-12.9% (inactive)	–
CC(=O)OCC(=O)[C@@]12OC(C)(C)O[C@@H]1C[C@H]1[C@@H]3C[C@H](F)C4=CC(=O)C=C[C@]4(C)[C@@]3(F)[C@@H](O)C[C@@]12C	-1.15% [at 42.5 µM] (inactive)	–
CN(C)C(=O)Nc1ccc(Oc2ccc(Cl)cc2)cc1	223% (inactive)	–
CCCC(=O)O[C@]1(C(=O)COC(=O)CC)CC[C@H]2[C@@H]3CCC4=CC(=O)CC[C@]4(C)[C@H]3[C@@H](O)C[C@@]21C	2.05% [at 19 µM] (inactive)	–
C(=C\c1ccccc1)/CN1CCN(C(c2ccccc2)c2ccccc2)CC1	-9.99% [at 42.5 µM] (inactive)	–
Cc1cc(OI)c(C(C)C)cc1-c1cc(C(C)C)c(OI)cc1C	23.5% [at 42.5 µM] (inactive)	–
CC(=O)CC(c1ccc([N+](=O)[O-])cc1)c1c(O)c2ccccc2oc1=O (stereo not given)	8.29% [at 42.5 µM] (inactive)	–
CCc1cccc(N(C)C(N)=Nc2cccc3ccccc23)c1	-21.9% [at 42.5 µM] (inactive)	–
c1ccc(COCc2ccccc2)cc1	-17.9% (inactive)	–
O=C(CS)OCCOC(=O)CS	16.1% (inactive)	–
CCCCCCCCCCCC[N+](C)(C)CC(=O)[O-]	-1.11% (inactive)	–
O=C(O)c1snc(Cl)c1Cl	36.2% (inactive)	–
Fc1ccccc1[C@@H](F)COC1CCC(Nc2ncnc3[nH]ncc23)CC1 (stereo not given in full)	-7.99% (inactive)	–
O=C1OCCN1/N=C/c1ccc([N+](=O)[O-])o1	33.4% [at 42.5 µM] (inactive)	–
Cc1cc2nc3ccc(=[N+](C)C)cc-3sc2cc1N	-8.69% [at 42.5 µM] (inactive)	–
CCCCN(CCCC)CCCOC(=O)c1ccc(N)cc1	72.1% [at 42.5 µM] (inactive)	–
O=S(=O)(c1ccccc1)c1ccc(Cl)cc1	67.4% (inactive)	–
COCCOC(=O)C1=C(C)NC(C)=C(C(=O)OC/C=C/c2ccccc2)C1c1cccc([N+](=O)[O-])c1 (stereo not given)	120% [at 42.5 µM] (inactive)	–
